Structures can show the parent of a compound that is named as a salt.
Legend:
Assay in all cases: thermal shift delta Tm vs DMSO control; higher = stronger stabilization (binding)
Conditions in all cases: 12.5 µM; protein concentration 2 µM
LOC_OS04G57630-cb004 = test system: LOC_OS04G57630-cb004
Outline: (§1)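 Compounds dissolved in DMSO were added to purified rice kinase domain constructs, which had been expressed in E. coli, for differential scanning fluorimetry. Each well held 19.5 μl of 2 μM kinase in 100 mM potassium phosphate pH 7.5, 150 mM NaCl, 10% glycerol and 5 × SYPRO Orange. Fluorescence was followed from 25°C to 95°C at a rate of 0.05°C/s. Shifts in Boltzmann-fitted melting temperature are triplicate means relative to DMSO-only protein.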

LOC_OS05G07850-cb002 = test system: LOC_OS05G07850-cb002
Outline: as §1

LOC_OS05G16824-cb004 = test system: LOC_OS05G16824-cb004
Outline: as §1

LOC_OS05G28520-cb001 = test system: LOC_OS05G28520-cb001
Outline: as §1

LOC_OS05G30820-cb001 = test system: LOC_OS05G30820-cb001
Outline: as §1

LOC_OS05G43570-cb004 = test system: LOC_OS05G43570-cb004
Outline: as §1

LOC_OS06G16330-cb003 = test system: LOC_OS06G16330-cb003
Sequence of LOC_OS06G16330-cb003 (as listed by the source): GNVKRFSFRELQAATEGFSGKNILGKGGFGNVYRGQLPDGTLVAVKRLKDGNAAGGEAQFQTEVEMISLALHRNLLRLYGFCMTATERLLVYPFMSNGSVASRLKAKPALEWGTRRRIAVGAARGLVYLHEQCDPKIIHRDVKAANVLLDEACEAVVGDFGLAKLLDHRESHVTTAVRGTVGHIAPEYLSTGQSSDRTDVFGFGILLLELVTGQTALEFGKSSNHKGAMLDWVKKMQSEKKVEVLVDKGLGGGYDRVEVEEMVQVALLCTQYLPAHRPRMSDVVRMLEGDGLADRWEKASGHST
Outline: as §1

LOC_OS06G22820-cb001 = test system: T1, LOC_OS06G22820-cb001
T1 sequence (whole entry): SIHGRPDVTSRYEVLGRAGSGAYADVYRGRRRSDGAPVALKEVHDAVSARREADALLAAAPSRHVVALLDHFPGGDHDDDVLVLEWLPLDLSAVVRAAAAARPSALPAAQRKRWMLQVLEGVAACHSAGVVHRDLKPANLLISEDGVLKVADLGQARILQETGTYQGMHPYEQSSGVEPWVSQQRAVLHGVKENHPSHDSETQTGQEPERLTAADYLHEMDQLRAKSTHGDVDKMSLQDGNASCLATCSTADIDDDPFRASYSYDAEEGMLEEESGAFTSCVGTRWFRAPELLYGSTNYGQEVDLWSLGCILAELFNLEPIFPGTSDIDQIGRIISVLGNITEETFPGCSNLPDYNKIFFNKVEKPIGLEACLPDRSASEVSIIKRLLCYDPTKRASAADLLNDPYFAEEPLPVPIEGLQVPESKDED
Outline: as §1

LOC_OS07G06570-cb004 = test system: LOC_OS07G06570-cb004
Outline: as §1

LOC_OS07G07230-cb001 = test system: LOC_OS07G07230-cb001
Outline: as §1

Row | Structure (SMILES) | thermal shift delta Tm (LOC_OS04G57630-cb004) [°C] | thermal shift delta Tm (LOC_OS05G07850-cb002) [°C] | thermal shift delta Tm (LOC_OS05G16824-cb004) [°C] | thermal shift delta Tm (LOC_OS05G28520-cb001) [°C] | thermal shift delta Tm (LOC_OS05G30820-cb001) [°C] | thermal shift delta Tm (LOC_OS05G43570-cb004) [°C] | thermal shift delta Tm (LOC_OS06G16330-cb003) [°C] | thermal shift delta Tm (LOC_OS06G22820-cb001) [°C] | thermal shift delta Tm (LOC_OS07G06570-cb004) [°C] | thermal shift delta Tm (LOC_OS07G07230-cb001) [°C]
1 | O=C(Nc1ccccc1C(=O)NC1CCCCNC1=O)c1cc2ccccc2s1 (stereo not given) | 0.09 | 0.55 | -1.58 | 0.54 | 0.1 | 0.18 | -0.39 | 0.25 | 1.21 | 0.41
2 | Cc1c[nH]c(/C=C2\C(=O)Nc3ccccc32)c1CCC(=O)O | 0.5 | 6.66 | 7.29 | 0.67 | 2.14 | 0.11 | 9.94 | 0.18 | 0.84 | 0.79
3 | CO[C@H]1C[C@@H]2CC[C@@H](C)[C@@](O)(O2)C(=O)C(=O)N2CCCC[C@H]2C(=O)O[C@H]([C@H](C)C[C@@H]2CC[C@@H](OP(C)(C)=O)[C@H](OC)C2)CC(=O)[C@H](C)/C=C(\C)[C@@H](O)[C@@H](OC)C(=O)[C@H](C)C[C@H](C)/C=C/C=C/C=C/1C [Ridaforolimus (Deforolimus, MK-8669)] | -0.31 | 0.02 | -1.14 | 0.42 | 0.41 | 0.24 | -0.22 | 0.77 | 1.03 | 0.31
4 | Cc1cc(O)c(-c2ccc([C@@H](C)CN)cc2)c2c1[nH]c(=O)c1sccc12 [OTS514 hydrochloride] | 0.19 | 5 | -0.88 | 0.49 | 0.55 | 0.45 | 1.74 | 0.65 | 1.65 | 0.6
5 | CC[C@H](CO)Nc1nc(NCc2ccccc2)c2ncn(C(C)C)c2n1 [Roscovitine (Seliciclib,CYC202)] | -0.29 | 0.09 | -1.49 | 0.43 | 0.33 | 0.28 | 0.01 | 0.63 | 0.88 | 0.44
6 | Cc1ccc(NC(=O)c2cccc(N(C)C)c2)cc1NC(=O)c1ccc(O)cc1 | 0.32 | 0.13 | 0.14 | 0.63 | 0.58 | 0.61 | 0.4 | 0.59 | 0.77 | 0.22
7 | CCCS(=O)(=O)Nc1ccc(F)c(C(=O)c2c[nH]c3ncc(-c4ccc(Cl)cc4)cc23)c1F [Vemurafenib (PLX4032, RG7204)] | 0.61 | 10.3 | -0.4 | 1.63 | 0.58 | 1.69 | 8.05 | 1.99 | 2.33 | 0.34
8 | CCc1ccc(/C=C2/SC(=S)NC2=O)cc1 | 0.22 | 2.65 | -3.64 | 1.2 | 0.82 | 1 | 0.48 | 1.04 | 1.65 | 0.27
9 | COc1cc2c3cc1Oc1c(OC)c(OC)cc4c1[C@@H](Cc1ccc(O)c(c1)Oc1ccc(cc1)C[C@@H]3N(C)CC2)N(C)CC4 [Berbamine (dihydrochloride)] | -0.01 | -0.48 | -7.42 | -0.11 | 0.47 | 0.27 | -0.31 | 0.13 | 0.83 | 0.33

Reference: the supplement of paper PMC9694430
